Screening results deposited in PubChem BioAssay by several laboratories.
CYP2C9 act: CYP2C9 (human) activation. P11712. recombinant CYP2C9, luciferin-H conversion, luminescence; stronger effect = higher value; factor 1 = untreated enzyme, 0 = blocked. activation factor at 5 µM. 1.4% of 96,000 active;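 active = activation factor of 2 or more for CYP2C9 at a 5 µM dose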
Target sequence (P11712 whole entry, looked up): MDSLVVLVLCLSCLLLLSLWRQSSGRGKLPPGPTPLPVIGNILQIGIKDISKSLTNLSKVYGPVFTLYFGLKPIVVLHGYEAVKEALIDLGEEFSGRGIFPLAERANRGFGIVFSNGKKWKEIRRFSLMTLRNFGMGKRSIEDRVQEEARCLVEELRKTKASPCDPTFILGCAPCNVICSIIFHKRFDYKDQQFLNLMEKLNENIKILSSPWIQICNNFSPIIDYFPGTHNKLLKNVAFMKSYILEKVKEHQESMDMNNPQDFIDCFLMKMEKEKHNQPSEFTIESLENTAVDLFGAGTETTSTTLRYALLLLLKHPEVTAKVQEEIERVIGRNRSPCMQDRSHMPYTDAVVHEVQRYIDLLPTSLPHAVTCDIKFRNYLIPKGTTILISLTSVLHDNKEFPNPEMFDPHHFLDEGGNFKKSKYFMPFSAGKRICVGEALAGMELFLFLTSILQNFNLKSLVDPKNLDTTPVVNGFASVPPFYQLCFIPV
CYP2C19 inhib: blocks human cytochrome P450 2C19; CYP2C19 Supersomes, luciferin-H EGE luminescence, 30 min; 21% of 96,000 active; inhibition, % at 5 µM; AID 778;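 active = CYP2C19 inhibition above a set limit at 5 µM in the primary screen, cut at about 50% in these data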
CYP2C9 inh: blocks human cytochrome P450 2C9 | 20% of 96,000 active | CYP2C9 Supersomes, luciferin-H conversion, luminescence | P11712 | inhibition, % at 5 µM;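 active = blocking of liver enzyme CYP2C9 beyond about 50% at 5 µM, limit read from the data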
CYP2C19 act: activators of human cytochrome P450 2C19; recombinant CYP2C19, luciferin-H EGE luminescence; stronger effect = higher value; 0 = fully inhibited enzyme, 1 = untreated enzyme; 96,000 tested, under 10 active; activation factor at 5 µM;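 active = activation factor of at least 2 at 5 µM in the primary screen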
Measles CPE: protection of cells from measles virus; Measles virus-infected cells, CPE protection, absorbance; protection (pct of control), % at 4 µM; 1.5% of 140,000 active; AID 841; in the data active = protection mostly above about 24%, no sharp cut-off; inactive = mostly below about 26%
Of the large screens only hits and unclear results are named; the others gave an inactive call. An excerpt weighted towards active compounds, which were near 22% of everything screened.

O=C1CCC(C(=O)N(Cc2ccco2)C2(C(=O)NC3CCCC3)CCCCC2)N1 (configuration not stated)	none
Nc1nc2c3ccccc3nc(Cc3ccccc3)n2n1	CYP2C19 inhib 55
Cc1cc(NC(=O)Nc2cccc3ccccc23)no1	none
Cc1[nH]n(-c2ccccc2)c(=O)c1/C=N/n1c(C)nc2ccccc2c1=O	none
O=C(Cn1nc(Cc2cccnc2)c2ccccc2c1=O)NCc1ccc(F)cc1	CYP2C19 inhib 58.3, CYP2C9 inh 82.9
COc1cc2c(cc1NC(=O)COC(=O)[C@@H](NC(=O)c1ccccc1)C(C)C)oc1ccccc12	none (no result: CYP2C9 act, CYP2C19 inhib, CYP2C9 inh, CYP2C19 act)
COC(=O)C(Cc1ccc(O)cc1)NC(=O)C(C)Oc1ccccc1 (configuration not stated)	CYP2C19 inhib 94, CYP2C9 inh 58
C=CCSc1nnc(NC(=O)CSc2nc3ccccc3[nH]2)s1	CYP2C19 inhib 62, CYP2C9 inh 87
CC(C)(C)C(=O)Nc1nnc(SCc2ccc(F)cc2)s1	CYP2C19 inhib 68, CYP2C9 inh 78
COc1ccccc1C(=O)N1CCN=C1SC	none
CSCSC1=C(C#N)C(c2ccccc2Cl)C(C(C)=O)=C(C)N1 (configuration not stated)	CYP2C19 inhib 85, CYP2C9 inh 82
O=C(Cc1coc2ccc3ccccc3c12)Nc1nccs1	none
O=C(c1cc2nc(-c3cccs3)cc(C(F)(F)Cl)n2n1)N1CCCc2ccccc21	CYP2C9 inh 89
Cc1ccc(CSc2nc3c(c(SCC(=O)O)n2)CCCC3)cc1	none
O=C(NC1CCCCC1)N1CCC(c2nc(-c3ccc(S(=O)(=O)N4CCCC4)cc3)no2)CC1	none
CCOC(=O)c1c(NC(=O)CSc2ncnc3ccccc23)sc(C(C)=O)c1C	none (no result: CYP2C9 act, CYP2C19 inhib, CYP2C9 inh, CYP2C19 act)
COc1ccc(Cl)cc1S(=O)(=O)N1CCN(c2ccc(F)cc2)CC1	CYP2C9 act 3.2, CYP2C19 inhib 98
CC(=O)Nc1ccc(NC(=O)C(C)OC(=O)CNC(=O)c2sc3ccccc3c2Cl)cc1 (configuration not stated)	none (no result: CYP2C9 act, CYP2C19 inhib, CYP2C9 inh, CYP2C19 act)
COc1ccc(S(=O)(=O)Cc2ccc(C(=O)NCc3ccco3)o2)cc1	none
NC(=O)C1CCN(Cc2nnnn2Cc2ccco2)CC1	none
COc1cc(C(c2nnnn2C2CCCC2)N2CCc3ccccc3C2)ccc1O (configuration not stated)	CYP2C9 inh 57
O=C(C1CCCN(S(=O)(=O)c2cccc3cccnc23)C1)N1CCN(c2ccccc2F)CC1 (configuration not stated)	CYP2C19 inhib 87.8
COC(=O)c1ccc(COC(=O)c2ccccc2OC)cc1	none (no result: CYP2C9 act, CYP2C19 inhib, CYP2C9 inh, CYP2C19 act)
Cc1c(C(=O)N2CCCC2)oc2c1-c1[nH]ncc1CC2	Measles CPE 30.6 (no result: CYP2C9 act, CYP2C19 inhib, CYP2C9 inh, CYP2C19 act)
CC1(C)CC(=O)c2cc(OCC(=O)NCc3cccnc3)ccc2O1	none
COc1ccc(OC)c(NS(=O)(=O)c2ccc(Cl)nc2)c1	Measles CPE 31.5 (no result: CYP2C9 act, CYP2C19 inhib, CYP2C9 inh, CYP2C19 act)
CCCCNC(=O)CNC(=S)N(Cc1ccccc1)Cc1cccnc1	none (no result: CYP2C9 act, CYP2C19 inhib, CYP2C9 inh, CYP2C19 act)
Cc1cccc(CC(=O)OCn2nnc3ccccc3c2=O)c1	none
CCCOc1ccc(C2c3c(oc4ccccc4c3=O)C(=O)N2CCCN2CCOCC2)cc1 (configuration not stated)	CYP2C19 inhib 54.0, CYP2C9 inh 77.8
CCOC(=O)c1c(C)sc2c1N(C(=O)CN(CC)CC)c1cc(Cl)ccc1S2	CYP2C19 inhib 70.2, CYP2C9 inh 70.4
COc1ccc2cc(CN(C(=O)Nc3ccccc3OC)C3CCCC3)c(=O)[nH]c2c1	CYP2C9 inh 51
CCOC(=O)c1c(-c2ccccc2)nnn1-c1nc(OC)nc(N2CCOCC2)n1	none
COc1ccc(CNC(=O)NCc2ccc(OC)c(OC)c2)cc1OC	none
CCCc1cc(C(=O)N/N=C/c2ccc(CC)s2)c2ccccc2n1	CYP2C9 inh 65.0
CCOC(=O)NC(NCc1ccccc1)(C(F)(F)F)C(F)(F)F	Measles CPE 43.7 (no result: CYP2C9 act, CYP2C19 inhib, CYP2C9 inh, CYP2C19 act)
N#Cc1nc(Cc2cccc3ccccc23)oc1NCc1ccco1	none
O=C1CC(c2ccco2)Cc2nc(NCC3CCCO3)ncc21 (configuration not stated)	none
O=[N+]([O-])c1cc(C(F)(F)F)ccc1-n1nnc2ccccc21	none (no result: CYP2C9 act, CYP2C19 inhib, CYP2C9 inh, CYP2C19 act)
C=CCn1c(SCCC(=O)O)nc2c1c(=O)n(C)c(=O)n2C	none
Cn1cc(S(=O)(=O)Nc2ccc(Br)cc2F)c(=O)n(C)c1=O	CYP2C9 inh 63.4, Measles CPE 60.9
CCCCCCn1c(N2CCN(c3cccc(Cl)c3)CC2)nc2c1c(=O)[nH]c(=O)n2C	none
Cc1oc(-c2ccc(Cl)cc2)nc1CS(=O)CC(=O)NCc1cccs1 (configuration not stated)	none
Cn1c(=O)[nH]c(=O)c2c1nc(Sc1ncccn1)n2CCCc1ccccc1	none
CC(C)=CCSc1nnc([C@@H](NC(=O)OC(C)(C)C)C(C)C)o1	CYP2C19 inhib 55
Clc1ccc(CSc2ncccn2)cc1	none
CC(CO)Nc1nc(SCc2ccccc2)nc2sc3c(c12)CCC3 (configuration not stated)	CYP2C9 inh 56
CC(C)Oc1ccccc1C1Nc2ccccc2C(=O)N1c1ccc2c(c1)OCCO2 (configuration not stated)	CYP2C19 inhib 95, CYP2C9 inh 96
COc1ccc(C(=O)Nc2cccc(-c3nnc(-c4ccco4)o3)c2)cc1	CYP2C9 inh 60
COc1ccc(C)cc1NC(=O)CSc1nnnn1Cc1ccccc1	none
Cc1ccccc1NC(=O)CSc1[nH]c(=O)cc(C)c1C#N	CYP2C19 inhib 63, CYP2C9 inh 81
CCn1c(SCC(=O)Nc2cccc(NC(C)=O)c2)nnc1C(C)C	none
COc1ccc(Cn2nnnc2CN2CCOCC2)cc1	none (no result: CYP2C9 act, CYP2C19 inhib, CYP2C9 inh, CYP2C19 act)
O=S(=O)(c1ccc(F)cc1)N(CCO)CC(O)Cn1c2ccccc2c2ccccc21 (configuration not stated)	CYP2C19 inhib 97, CYP2C9 inh 57
Cc1ccc(S(=O)(=O)c2c(C)nn(C(C)(C)C)c2OC(=O)c2ccco2)cc1	CYP2C19 inhib 99, CYP2C9 inh 86
Cc1ccc(N2CC(C(=O)Nc3cccc(F)c3)CC2=O)cc1 (configuration not stated)	CYP2C19 inhib 55, CYP2C9 inh 56
O=C(Cc1cccs1)Nn1c(Cc2cccs2)nc2ccccc2c1=O	CYP2C9 inh 72
c1ccc(OCc2nn3c(Cn4cnc5ccccc54)nnc3s2)cc1	none
Cc1ccccc1-n1c(SCC(=O)N2CCOCC2)nc(O)cc1=O	none
CCN(c1cccc(C)c1)S(=O)(=O)c1ccc2[nH]c(=O)c(=O)[nH]c2c1	CYP2C9 inh 69
CCCN(Cc1cc2cc(C)ccc2[nH]c1=O)C(=O)c1cccc(OC)c1	CYP2C19 inhib 64, CYP2C9 inh 58
CN1C(=O)c2cccc(NC(=O)C3CCCCC3)c2C1=O	CYP2C19 inhib 74
C/C(CC(=O)NCc1ccco1)=N\NC(=O)Cc1cccc2ccccc12	none
CCOC(=O)c1sc(NC(=O)CSc2n[nH]c(-c3ccc(Cl)cc3Cl)n2)c(C#N)c1C	CYP2C9 inh 75.9
COc1cc(NC(=S)N2CCCC(CO)C2)c(OC)cc1Cl (configuration not stated)	none (no result: CYP2C9 act, CYP2C19 inhib, CYP2C9 inh, CYP2C19 act)
CCOC(=O)C1CCN(CC(=O)Nc2c(C(=O)OC)[nH]c3ccccc23)CC1	CYP2C19 inhib 73
CC(=NCc1ccncc1)C1=C(O)c2ccccc2C1=O	CYP2C19 inhib 65, CYP2C9 inh 83
CC(C)CCNC(=O)Cn1c2c(c(-c3ccccc3Cl)cc1=O)CCC2	CYP2C9 inh 62
CCCC(C)C(=O)Nc1ccc2c(c1)OCCO2 (configuration not stated)	none
COc1cc(C)c(Cl)cc1S(=O)(=O)n1cnc2ccccc21	none
CCCC(=O)c1ccc(N2CCCC2)c(F)c1	none (no result: CYP2C9 act, CYP2C19 inhib, CYP2C9 inh, CYP2C19 act)
